Data as given in PubChem BioAssay (Tox21).
Results filed as inconclusive are left out. Active and inactive are the calls of the source. Unless noted, calls come from the whole dose curve; as a rule, active = well fitted curve in the direction sought with a large enough effect in the repeat runs; inconclusive = weak or mixed curves; inactive = no such curve, though single readings can be large; an effect the other way counts as inactive or inconclusive.

How the values were obtained:
[1] = A CellTox Green Cytotoxicity Assay to monitor cytotoxicity in HepG2 cells - 8 hour (AID 1224890); note: nearly all actives have a fitted effect of over 45% in size
In short: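 Fluorescent DNA-binding dye, 600 HepG2 cells/well, 5 h preincubation then compound in DMSO; same plates read at 0–40 h, 37 C.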

[2] = qHTS assay to identify small molecule antagonists of the estrogen receptor alpha (ER-alpha) signaling pathway using the BG1 cell line in the presence of 0.1 nM 17-beta-estradiol - cell viability counter screen (AID 1259241); note: nearly all actives have a fitted effect of over 40% in size
In short: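 Viability in VM7Luc4E2 cells after 22 hr compound exposure under 0.1 nM 17beta-estradiol stimulation, by CellTiter-Fluor.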

[3] = qHTS assay to identify small molecule antagonists of the androgen receptor (AR) signaling pathway using the MDA cell line in the presence of 0.5 nM R1881 - cell viability counter screen (AID 1259242); note: nearly all actives have a fitted effect of over 45% in size
In short: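 Human breast carcinoma MDA-kb2 cells, cultured without CO2, receive compounds alongside 0.5 nM (final) R1881 agonist. After 16 hr at 37C, viability is taken as live-cell protease signal.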

[4] = target: Estrogen receptor (Homo sapiens) (UniProt P03372); assay: qHTS assay to identify small molecule antagonists of the estrogen receptor alpha (ER-alpha) signaling pathway using the BG1 cell line in the presence of 0.1 nM 17-beta-estradiol (AID 1259244); note: nearly all actives have a fitted effect of over 50% in size
Chain of Estrogen receptor (Homo sapiens) (P03372 whole entry, looked up): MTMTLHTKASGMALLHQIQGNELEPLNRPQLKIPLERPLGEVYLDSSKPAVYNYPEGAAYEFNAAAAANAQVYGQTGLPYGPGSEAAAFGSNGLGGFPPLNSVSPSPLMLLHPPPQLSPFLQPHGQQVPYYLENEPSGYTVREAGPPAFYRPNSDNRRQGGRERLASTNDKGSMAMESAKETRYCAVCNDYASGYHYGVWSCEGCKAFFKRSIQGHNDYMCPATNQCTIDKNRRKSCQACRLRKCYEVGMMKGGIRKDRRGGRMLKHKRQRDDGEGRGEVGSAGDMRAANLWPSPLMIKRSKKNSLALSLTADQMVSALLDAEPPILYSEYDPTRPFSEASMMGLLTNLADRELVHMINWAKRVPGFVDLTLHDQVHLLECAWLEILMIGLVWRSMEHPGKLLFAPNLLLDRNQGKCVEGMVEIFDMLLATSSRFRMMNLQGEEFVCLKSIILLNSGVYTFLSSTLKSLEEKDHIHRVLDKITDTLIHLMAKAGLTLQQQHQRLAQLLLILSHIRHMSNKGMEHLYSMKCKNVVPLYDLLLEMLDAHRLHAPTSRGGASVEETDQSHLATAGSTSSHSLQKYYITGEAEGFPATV
In short: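 Seeding of stripped-serum-adapted VM7Luc4E2 cells, 24 h attachment, compound transfer, then 0.1 nM final 17beta-estradiol; after 22 h incubation, ONE-Glo reagent and luminescence reading.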

[5] = qHTS assay to identify small molecule phospholipidosis (PLD) inducers (AID 1259344; active = well fitted curve in the direction sought with a large enough effect; an effect the other way counts as inactive or inconclusive)
In short: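 Accumulated phospholipid, stained red by LipidTOX during 24 h compound treatment of HepG2 cells at 37 C, is quantified from images as pit number and intensity, normalised per cell using Hoechst-stained nuclei.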

[6] = qHTS assay to identify small molecule HDAC inhibitors (AID 1259364); note: potency is the fitted concentration of half-maximal effect;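 note: wild-type HCT-116 cells with endogenous class I/II HDAC activity; nearly all actives have a fitted effect of over 45% in size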
In short: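 After a 2 hr compound incubation (37C, 5% CO2), HCT-116 cells seeded at 1,500/well the day before received HDAC-Glo reagent; signal read as luminescence after 30 min at room temperature.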

[7] = qHTS assay to identify small molecule HDAC inhibitors - cell viability counter screen (AID 1259365); note: series mostly up to about 92 µM; nearly all actives have a fitted effect of over 50% in size
In short: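 Cytotoxicity was gauged in wild-type HCT-116 cells after a brief 2hr treatment with DMSO-dissolved compounds at 37C and 5% CO2, using CellTiter-Glo luminescence developed for 30min at room temperature.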

[8] = qHTS assay to identify small molecule agonists of the sonic hedgehog signaling (Shh) pathway - cell viability counter screen (AID 1259366); note: nearly all actives have a fitted effect of over 50% in size
In short: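 Stable Gli1-Luc NIH/3T3 clone, 2,000 cells/well. Compound exposure 24hr at 37C. Read-out: CellTiter-Fluor fluorescence.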

[9] = qHTS assay to identify small molecule antagonists of the sonic hedgehog signaling (Shh) pathway - cell viability counter screen (AID 1259367); note: nearly all actives have a fitted effect of over 55% in size
In short: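 CellTiter-Fluor signal in conditioned medium-stimulated 3T3 Gli1-Luc cells, 23 hr compound exposure, 37C.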

[10] = qHTS assay to identify small molecule agonists of the sonic hedgehog signaling (Shh) pathway (AID 1259368; calls by dose curve;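 note: NIH/3T3-derived 3T3Gli1-Luc cells carrying a stable Gli1-driven firefly luciferase reporter; series mostly up to about 92 µM; nearly all actives have a fitted effect of over 15% in size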)
In short: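 Stable NIH/3T3 Gli1-Luc reporter clone; 24 hr cpd exposure after a 4 hr settling period; luminescence endpoint.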

[11] = qHTS assay to identify small molecule antagonists of the sonic hedgehog signaling (Shh) pathway (AID 1259369; calls by dose curve; note: nearly all actives have a fitted effect of over 45% in size)
In short: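 Gli1 transcriptional reporter (firefly Luc) in NIH/3T3 background, conditioned-medium activated. 24hr exposure, luminescence endpoint.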

[12] = target: Estrogen receptor beta (Homo sapiens) (UniProt Q92731); assay: qHTS assay to identify small molecule agonists of the estrogen receptor beta (ER-beta) signaling pathway (AID 1259377; active = well fitted activation curve with a large enough effect in the signal ratio in the repeat runs, not every such curve was filed as active; the % refers to the signal ratio)
Chain of Estrogen receptor beta (Homo sapiens) (Q92731 whole entry, looked up): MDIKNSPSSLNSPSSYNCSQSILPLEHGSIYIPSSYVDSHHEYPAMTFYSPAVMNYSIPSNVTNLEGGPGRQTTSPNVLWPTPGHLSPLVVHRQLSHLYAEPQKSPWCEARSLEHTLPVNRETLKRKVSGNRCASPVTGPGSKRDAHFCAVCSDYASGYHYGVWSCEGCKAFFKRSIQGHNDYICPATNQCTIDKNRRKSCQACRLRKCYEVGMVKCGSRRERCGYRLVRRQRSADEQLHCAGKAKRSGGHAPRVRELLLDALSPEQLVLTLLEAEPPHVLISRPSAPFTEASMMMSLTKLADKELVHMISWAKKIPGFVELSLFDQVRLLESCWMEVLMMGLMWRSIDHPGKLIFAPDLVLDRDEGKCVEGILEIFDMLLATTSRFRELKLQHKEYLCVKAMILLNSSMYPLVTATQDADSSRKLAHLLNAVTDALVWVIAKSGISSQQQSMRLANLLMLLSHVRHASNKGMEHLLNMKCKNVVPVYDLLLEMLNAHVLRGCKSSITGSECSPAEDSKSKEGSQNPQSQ
In short: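 Measured by fluorescence intensity from a B/G FRET beta-lactamase substrate (2 h, room temperature) in ER-beta-UAS-bla HEK293T cells treated with DMSO-dissolved compounds for 16 hr at 37C and 5% CO2.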

[13] = target: Estrogen receptor beta (Homo sapiens) (UniProt Q92731); assay: qHTS assay to identify small molecule antagonists of the estrogen receptor beta (ER-beta) signaling pathway (AID 1259378; active = well fitted inhibition curve with a large enough effect in the signal ratio in the repeat runs, not every such curve was filed as active; the % refers to the signal ratio)
In short: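 Antagonist mode: compounds added to beta-lactamase reporter HEK293T ER-beta-UAS cells stimulated with E2 (1nM final), 16 hr at 37C. LiveBLAzer B/G FRET substrate, 2 hours room temperature, fluorescence read-out.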

[14] = qHTS assay to identify small molecule agonists of the androgen receptor (AR) signaling pathway in the presence of an antagonist - cell viability counter screen (AID 1259379);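 note: MDA-kb2 human breast cancer cells carrying an MMTV luciferase reporter; series mostly up to about 92 µM; nearly all actives have a fitted effect of over 25% in size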
In short: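 Counter screen for cell viability run in parallel with the AR agonist-mode luciferase assay. MDA-kb2 cells were co-treated with nilutamide (3.0uM final) and compounds, then incubated 16 hr at 37C, and CellTiter-Fluor fluorescence was measured.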

[15] = qHTS assay to identify small molecule antagonists of the estrogen receptor beta (ER-beta) signaling pathway - cell viability counter screen (AID 1259382);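 note: HEK293T cells carrying ER-beta-UAS-bla reporter stimulated with estradiol; series mostly up to about 92 µM; nearly all actives have a fitted effect of over 55% in size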
In short: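 HEK293T ER-beta-UAS-bla, 2% charcoal-stripped FBS; compounds + 1nM E2 16 hr 37C; CellTiter-Glo luminescence, 30 min RT.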

[16] = target: Estrogen receptor (Homo sapiens) (UniProt P03372); assay: qHTS assay to identify small molecule agonists of the estrogen receptor alpha (ER-alpha) signaling pathway in the presence of an antagonist (AID 1259383; calls by dose curve; note: nearly all actives have a fitted effect of over 15% in size; note: potency is the fitted concentration of half-maximal effect; for activation: top concentration of the series differs between compounds)
In short: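 ER-alpha agonism measured under antagonist challenge: 10.0nM ICI-182,780 (final) plus compound, 15 concentrations, 22hr, VM7Luc4E2 ERE-luciferase cells. Read by luminescence.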

[17] = qHTS assay to identify small molecule agonists or antagonists of the thyroid stimulating hormone receptor (TSHR) signaling pathway - wild type cell line counter screen (AID 1259384; calls by dose curve)
In short: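 Counter screen in untransfected Hek293: compounds (15-point titration, triplicate) plus phosphodiesterase inhibitor Ro20-1724 added after 18 h plating; 30 min RT. Intracellular cAMP via competitive d2/cryptate immunoassay, 1 h incubation.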

[18] = qHTS assay to identify small molecule agonists of the estrogen receptor beta (ER-beta) signaling pathway - cell viability counter screen (AID 1259380); note: nearly all actives have a fitted effect of over 30% in size
In short: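 In this qHTS counter screen, HEK293T cells carrying an ER-beta/UAS beta-lactamase reporter, grown in 2% charcoal-stripped FBS, received compound for 16 hr; ATP-based CellTiter-Glo luminescence was then read after 30 min at room temperature.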

Measured: Potency

CC(=O)N[C@@H](CCC(N)=O)C(=O)O
not listed: [17] | [18]
inactive: all other assays above

CCCCCC[C@@H](CCC)C(=O)O
not listed: [11] | [13] | [18]
inactive: all other assays above

CCCc1ccc(N)cc1
not listed: [5]
inactive: all other assays above

COC(=O)CCCC(=O)O
not listed: [5] | [13]
inactive: all other assays above

CC(C)c1cccc(C(C)C)c1N
not listed: [5] | [12] | [13] | [17]
inactive: all other assays above

O=[N+]([O-])c1ccc(CCO)cc1
not listed: [5] | [11] | [12] | [13] | [17]
inactive: all other assays above

Oc1ccc2c(c1)OC[C@@H](N1CCC(O)(c3ccc(F)cc3)CC1)[C@H]2O
active: [6] 2370 nM | [16] 668 nM
not listed: [5] | [10] | [11] | [13]
inactive: all other assays above

CCC(=O)/C=C/c1ccc(OC)cc1
active: [6] 24300 nM
not listed: [5] | [11] | [13] | [17]
inactive: all other assays above

CCCCC1CCCCC(=O)O1 (centres undefined)
not listed: [5] | [12] | [13]
inactive: all other assays above
